Several values for one entry are separate records, joined by “and”; a condition that tells them apart may be missing. Equal entries are not always repeated. About 79,000 compounds went through this panel and 15% of them were active in at least one assay; those are over-represented in the sample as a whole. Activity calls are given as the source filed them. Cut-off read from the data, not from the text of the source: active = growth inhibition above about 70%; inactive = the rest.
Columns and labels:
[1] = NCI Yeast Anticancer Drug Screen. Data for the rad50 strain (AID 155);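 note: 0% = growth of vehicle-only cultures of the same strain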; conditions: S. cerevisiae rad50 strain growth inhibition, hits give high values
Summary of the method: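 Relative growth inhibition (compound vs vehicle) was measured in yeast with a defined repair-gene alteration.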

[2] = NCI Yeast Anticancer Drug Screen. Data for the mec2-1 strain (AID 157); conditions: S. cerevisiae mec2-1 strain, hits give high values
Summary of the method: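 Strain: mec2-1 (DNA repair/cell cycle alteration). Compound exposure, then growth measured; inhibition expressed relative to vehicle.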

[3] = NCI Yeast Anticancer Drug Screen. Data for the sgs1 mgt1 strain (AID 161);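 note: 0% = growth of cultures given vehicle only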; conditions: S. cerevisiae sgs1 mgt1 strain, hits give high values
Summary of the method: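 Mutant yeast exposed to compound; growth scored against vehicle-only wells.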

[4] = NCI Yeast Anticancer Drug Screen. Data for the cln2 rad14 strain (AID 165);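 note: 0% = growth equal to vehicle treated cultures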; conditions: S. cerevisiae cln2 rad14 strain, hits give high values
Summary of the method: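 Compounds are applied to the cln2 rad14 yeast strain, and growth is then compared with that of vehicle-treated cultures to give inhibition.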

[5] = NCI Yeast Anticancer Drug Screen. Data for the bub3 strain (AID 167); conditions: S. cerevisiae bub3 mutant strain, hits give high values
Summary of the method: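 Screening used yeast with an engineered genetic alteration affecting cell cycle control. Compound-exposed cultures were compared with vehicle cultures, and reduced growth was taken as inhibition.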

[6] = NCI Yeast Anticancer Drug Screen. Data for the mlh1 rad18 strain (AID 175); conditions: S. cerevisiae mlh1 rad18 strain growth inhibition, hits give high values
Summary of the method: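 Read-out is yeast growth inhibition, calculated against vehicle-only controls. The compound was applied to a strain engineered with DNA damage repair alterations.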

[7] = at 5.0 µM (retest, dose inferred, filed as 0.5)
[8] = at 50.0 µM (retest, dose inferred, filed as 5.0)

Measured: growth inhibition

C[N+](C)=C1C=CC(=C2C=CSC=C2)C=C1
active: [5]; [8] 72% | [5]; at 50.0 µM 79.2% | [6]; at 50.0 µM 89.8%
inactive: [1]; [7] 22% | [1]; [8] 45% | [1]; at 50.0 µM 11.1% | [2]; [7] 27% | [2]; [8] 36% | [2]; at 50.0 µM 10.3% | [3]; [7] 20% | [3]; [8] 46% | [3]; at 50.0 µM 59.8% | [4]; [7] 29% | [4]; [8] 45% | [4]; at 50.0 µM 25% | [5]; [7] 17% | [6]; [7] 26% | [6]; [8] 52%

CCC[CH2][Sn]1([CH2]CCC)[O]C(=O)c2cc(C)ccc2[O]1
active: [1]; [7] 82% | [1]; [8] 97% | [1]; at 50.0 µM 88.8% | [2]; [7] 89% | [2]; [8] 98% | [2]; at 50.0 µM 90.8% | [3]; [7] 86% | [3]; [8] 98% | [3]; at 50.0 µM 91.5% | [5]; [7] 91% | [5]; [8] 98% | [5]; at 50.0 µM 90.6% | [6]; [7] 91% | [6]; [8] 98% | [6]; at 50.0 µM 89%

NC(CS)C(=O)O (stereo unspecified)
inactive: [1]; at 50.0 µM -4.8% and 31.9% and -26% | [2]; at 50.0 µM -7.5% and -9.05% and -3.1% | [3]; at 50.0 µM -7.95% and 28.4% and -35.2% | [4]; at 50.0 µM -0.4% and 7.6% and -1.55% | [5]; at 50.0 µM -17.2% and 25.6% and -38.2% | [6]; at 50.0 µM -8.1% and 13.2% and 1.75%

NC(c1ccccc1)C(O)c1ccccc1 (stereo unspecified)
inactive: [1]; at 50.0 µM 2.1% [middle of 4 runs] | [2]; at 50.0 µM 3.2% [middle of 4 runs] | [3]; at 50.0 µM 10.7% [middle of 4 runs] | [6]; at 50.0 µM -10.7% [middle of 4 runs]

C=CCN(CC=C)CC(C(C)=O)C(c1ccccc1)c1c(O)c2ccccc2oc1=O (stereo unspecified)
active: [1]; at 50.0 µM 85.3% | [2]; at 50.0 µM 74.2% | [4]; at 50.0 µM 81.2% | [5]; at 50.0 µM 78.8% | [6]; at 50.0 µM 80.2%
inactive: [1]; [7] 32% | [1]; [8] 32% | [2]; [7] 28% | [2]; [8] 28% | [4]; [7] 13% | [4]; [8] 13% | [5]; [7] 27% | [5]; [8] 27% | [6]; [7] 32% | [6]; [8] 32%

c1ccncc1
inactive: [1]; [7] 17% | [1]; [8] 20% | [2]; [7] -2% | [2]; [8] 7% | [3]; [7] -4% | [3]; [8] 19% | [4]; [7] 0% | [4]; [8] -1% | [5]; [7] -3% | [5]; [8] 6% | [6]; [7] 8% | [6]; [8] 32%

Clc1ccc(CCN2CCOCC2)c(Cl)c1
inactive: [1]; [7] 4% | [1]; [8] 27% | [1]; at 50.0 µM 62.9% | [2]; [7] 0% | [2]; [8] 16% | [2]; at 50.0 µM 34.1% | [4]; [7] 31% | [4]; [8] 30% | [4]; at 50.0 µM 58.5% | [5]; [7] 23% | [5]; [8] 54% | [5]; at 50.0 µM 34.5% | [6]; [7] 5% | [6]; [8] 55% | [6]; at 50.0 µM 64.9%

COc1ccc2c(c1O)-c1cccc3c1[C@@H](C2)N(CCCl)CC3
inactive: [1]; [7] 30% | [1]; at 50.0 µM 67.6% | [2]; [7] 15% | [4]; [7] 13% | [4]; [8] 66% | [4]; at 50.0 µM 35.4% | [5]; [7] 19% | [5]; at 50.0 µM 44.4% | [6]; [7] 52%
active: [1]; [8] 90% | [2]; [8] 99% | [2]; at 50.0 µM 70.8% | [5]; [8] 98% | [6]; [8] 98% | [6]; at 50.0 µM 86.6%

Oc1ccc([Te]CCNCC[Te]c2ccc(O)cc2)cc1
inactive: [1]; [7] 58% | [1]; [8] 58% | [1]; at 50.0 µM 40.8% | [2]; [7] 37% | [2]; [8] 37% | [2]; at 50.0 µM 0.3% | [3]; [7] 40% | [3]; [8] 40% | [3]; at 50.0 µM 16.1% | [4]; [7] 13% | [4]; [8] 13% | [4]; at 50.0 µM 48.3% | [6]; [7] 36% | [6]; [8] 36%
active: [6]; at 50.0 µM 71.5%

Cc1ccc([PH+](c2ccc(C)cc2)c2ccc(C)cc2)cc1.Cc1ccc([PH+](c2ccc(C)cc2)c2ccc(C)cc2)cc1.[Cl][Hg][Cl]
inactive: [1]; at 50.0 µM 47.6% | [4]; at 50.0 µM 29.3%
active: [1]; [7] 98% | [1]; [8] 95% | [2]; [7] 99% | [2]; [8] 98% | [2]; at 50.0 µM 97.2% | [4]; [7] 93% | [4]; [8] 96% | [5]; [7] 98% | [5]; [8] 95% | [5]; at 50.0 µM 99.3% | [6]; [7] 99% | [6]; [8] 94% | [6]; at 50.0 µM 95.9%

N=C(N)SCc1ccccc1
inactive: [1]; at 50.0 µM -2.55% [middle of 5 runs] | [2]; at 50.0 µM -2.2% [middle of 5 runs] | [3]; at 50.0 µM 7.55% [middle of 5 runs] | [5]; at 50.0 µM -5.6% [middle of 5 runs]

CC(C)=CC1CC(C)C2(CCC3(C)CC4C(C(=O)CC4(C)O)/C(C=O)=C\CC32)O1 (stereo unspecified)
active: [1]; [7] 99% | [1]; [8] 100% | [1]; at 50.0 µM 94.5% | [2]; [7] 99% | [2]; [8] 100% | [2]; at 50.0 µM 94.6% | [3]; [7] 99% | [3]; [8] 99% | [3]; at 50.0 µM 95% | [5]; [7] 99% | [5]; [8] 100% | [5]; at 50.0 µM 94.5% | [6]; [7] 99% | [6]; [8] 100% | [6]; at 50.0 µM 93.7%

ClCC[N+]12CC[N+](CCCl)(CC1)C2
inactive: [1]; [7] 59% | [2]; [7] 50% | [6]; [7] 47%
active: [1]; [8] 97% | [2]; [8] 98% | [3]; [7] 86% | [3]; [8] 99% | [4]; [7] 75% | [4]; [8] 98% | [5]; [7] 82% | [5]; [8] 98% | [6]; [8] 97%

— PubChem BioAssay (NCI)
